Molecules are shown by their SMILES. About 83,000 compounds went through this panel and 20% of them were active in at least one assay; those are over-represented in the sample as a whole.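 A percent growth of 40 corresponds to 60% growth inhibition; 0 means no net growth; -100 means all cells died. Active threshold: below 10.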 A number with no mark means an inactive call. Active and inactive are the calls of the source.

The assay has as its system NCI-H460 lung. Briefly: NCI-60 one-dose screen, 48 h (100 = growth as untreated, 0 = no growth, -100 = all killed). The following applies: 10 µM unless noted.
For the compound `COc1cc2c(=O)n(C3CCCCCCC3)c3c4cc[nH]c4ncc3c2cc1OC`, the growth was 13.6%.
As for `C1CCC([PH+](C2CCCCC2)C2CCCCC2[PH+](C2CCCCC2)C2CCCCC2)CC1.[Au].[CH-]1CCCCC1CC1CCCC[N-]1` (stereo unspecified), the figure is -56.4% (active).
`CCCCN1CCCC[C@@H]1C(=O)N[C@H](C(=O)N(C)[C@H](C[C@@H](OC(C)=O)c1nc(C(=O)NC2CCC(C(=O)OC)CC2)cs1)C(C)C)C(C)C` (stereo partly specified): the growth was 9.59% (active).
The same measure for `CS(=O)(=O)CCN1CC2CCCC(C2)C1`: 110%; for `COC(=O)[C@@H](C)C[C@H](Cc1ccccc1)NC(=O)c1nc([C@@H](C[C@H](C(C)C)N(C)C(=O)[C@@H](NC(=O)[C@H]2CCCCN2C)C(C)C)OC(C)=O)sc1C(C)C`: 5.54% (active); for `C=CC[Se]C(=O)c1ccccc1OC(C)=O`: -13.4% (active).
Take `CC(C)[C@@H]1NC(=O)[C@]2(C)CSC(=N2)c2csc(n2)CNC(=O)C[C@@H](/C=C/CCS)OC1=O`: the growth is 8.13% (active).
Consider `Clc1cccc(Cl)c1Cl`, for which the growth was 107%.
Take `O=C(CC1(O)C(=O)Nc2ccc(Cl)cc21)c1ccc(C(=O)NCC2CCC3(CC2)OOC2(CCCCC2)OO3)cc1` (stereo unspecified): the growth is -55.4% (active).
For the compound `COc1ccc(C(O)(C(=O)O)c2ccc(OC)cc2)cc1`, the growth was 97.2%.
As for `CCn1c2ccccc2c2cc(C(=O)c3ccc(C)c4ccccc34)ccc21`, the figure is 10.6%.
The same measure for `COC(=O)[C@]12CCC(C)(C)C[C@H]1[C@H]1C(=O)C[C@@H]3[C@@]4(C)C[C@@]5(CC(C)(C)[C@@H]4CC[C@@]3(C)[C@]1(C)CC2)OO[C@@](C)(C(F)(F)F)O5`: 101%; for `CC[C@]12C=CCN3CC[C@@]4(c5ccc(OC)cc5N(C)[C@H]4[C@@](O)(C(=O)OC)[C@@H]1OC(=O)CCCC[P+](c1ccccc1)(c1ccccc1)c1ccccc1)[C@@H]32`: 18.4%.
As for `CCCCCCCCOC(=O)CCN1CC1`, the growth was 115%.
Turning to `CC1[C@H](C)OC(=O)CC(O)CC(O)CC(O)CCC(O)C(O)C[C@]2(O)CC(O)C(C(=O)O)C(CC(OC3O[C@H](C)[C@@H](O)[C@H](N)[C@@H]3O)/C=C/C=C/C=C/C=C/CC/C=C/C=C/[C@H](C)[C@H]1O)O2` (stereo partly specified), the growth is 103%.
For the compound `c1cc2c(c3c1CCNC3)OCO2`, the growth was 114%.
As for `Cc1ccc(N2COOC3(OOC2)C2CC4CC(C2)CC3C4)cc1`, the growth is 103%.
For the compound `O=C(CC1(O)C(=O)N(Cc2ccccc2)c2ccc(Br)cc21)c1ccc(C(=O)NCC2CCC3(CC2)OOC2(CCCCC2)OO3)cc1` (stereo unspecified), the growth was -41% (active).
Turning to `C[C@@H]1C[C@@]2(C)[C@@H](CC[C@@H]3[C@@H]2CC[C@]2(C)C(=O)CC[C@@H]32)CC1=O`, the growth was 108%.
The same measure for `CCN(CC)c1ccc2c(c1)OC(N)=C(C#N)C2c1cc(OC)c2c(c1)OCO2` (stereo unspecified): 3.22% (active).
Take `O=P(Oc1ccc(Cl)cc1)(N1CC1)N1CC1`: the growth is 39.3%.
With `O=[N+]([O-])c1cc(I)cc([N+](=O)[O-])c1`, the growth was 111%.
Turning to `CC(=O)O[C@H](C[C@H](C(C)C)N(C)C(=O)[C@@H](NC(=O)[C@H]1CCCCN1C)C(C)(C)C)c1nc(C(=O)N[C@@H](Cc2ccccc2)C[C@H](C)C(=O)O)cs1`, the growth was 4.25% (active).
Consider `CC[C@H](C)[C@H](NC(=O)[C@H]1CCCCN1C)C(=O)N(C)[C@H](C[C@@H](O)c1nc(C(=O)N[C@@H](Cc2ccccc2)C[C@H](C)C(=O)O)cs1)C(C)C`, for which the growth is 95.6%.
As to `CN1CCC(O)(c2ccc(F)cc2)C(C(=O)c2ccc(F)cc2)C1` (stereo unspecified), the growth is 109%.
As for `O=C1NC(=O)C(=Cc2cccn2CCCCCn2c3ccccc3c(=O)c3ccccc32)C(=O)N1`, the figure is 108%.
The same measure for `COC(=O)[C@@H](C[C@H](Cc1ccccc1)NC(=O)c1csc([C@@H](C[C@H](C(C)C)N(C)C(=O)[C@@H](NC(=O)[C@H]2CCCCN2C)C(C)C)OC(C)=O)n1)NC(=O)OCc1ccccc1`: 5.31% [9.5 µM] (active).
The same measure for `CN(C)CCCOc1ccc2c(c1)c(C(=O)C(=O)NCCO)cn2Cc1ccccc1`: 105%; for `COc1cc(C=Nc2cc(Cl)cc(Cl)c2)ccc1N(CCCl)CCCl`: 13.7%; for `CCOC(=O)N[C@H]1CCc2c(Br)c(OC)c(OC)c(OC)c2-c2ccc(SC)c(=O)cc21`: -7.92% (active).
As for `C/C(CC(C)(C)N1CC1)=N\NC(=O)Nc1cccc2ccccc12`, the growth was 42.9%.

The values are drawn from PubChem BioAssay (NCI).
